A value given as a limit tells only on which side of the number the result lay.

We go through 14 compounds from paper PMC5540273 (PLoS ONE, 2017).
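Note: kd values determined as follow-up on hits from a single-replicate KINOMEscan panel screen.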

One assay concerns ACVR1B.
In turn, `COc1ccc2nc(-c3cccc(C)n3)nc(Nc3ccncc3)c2c1` [GSK204919] showed a Kd of 150 nM.
`Cc1cccc(-c2nc(Nc3ccc4[nH]ncc4c3)c3ccccc3n2)n1` [GW857175] returned a Kd of 54 nM.
As for `Cl.c1ccc(-c2n[nH]cc2-c2ccnc(-c3ccc(CN4CCOCC4)cc3)c2)nc1` [GW776245], the dissociation constant Kd came to 180 nM.
The compound `Cc1cccc(-c2nc(Nc3ccncc3)c3ccccc3n2)n1` [GW855857] returned an equilibrium dissociation constant (Kd) of 3.3 nM.
Consider `Cc1ccc(NC(=O)Nc2cccc(C(F)(F)F)c2)cc1` [GSK955403], for which the Kd was more than 10000 nM.
Compound `Cc1csc(-c2nc(Nc3ccncc3)c3ccccc3n2)n1` [GW869640] had a Kd of 39 nM.
`Cc1cccc(-c2nc(Nc3cccc(C(N)=O)c3)c3ccccc3n2)n1` [GW876019] gave a Kd of 1600 nM.
Still for that read-out and setting: the result for `Cc1cccc(-c2cc(Nc3ccncc3)c3ccccc3n2)n1` [GSK223675] reads 31 nM.

In another assay the test system is ACVR2B.
In turn, `Cc1c(O)cccc1Nc1ccnc2ccc(C(F)(F)F)cc12.Cl` [GW466413] showed a Kd of 240 nM.
The compound `Fc1cc(Cl)ccc1Nc1ccnc2cc(I)ccc12` [GW551191] yielded a Kd of 110 nM.
`Fc1cccc(COc2nnc(-c3ccc4c(c3)CCO4)o2)c1`: the Kd is more than 10000 nM.

A further assay concerns ADCK4.
For the compound `Cc1c(O)cccc1Nc1ccnc2ccc(C(F)(F)F)cc12.Cl` [GW466413], the dissociation constant Kd amounted to 510 nM.
Compound `Cl.Oc1ccc(-c2nc(-c3ccccc3)[nH]c2-c2ccncc2)cc1` [SB-428218] registered a Kd of more than 10000 nM.
On the same count and under the same terms, with `Cc1cc(NCC(c2ccccc2)c2ccccc2)nc(NCc2ccc(C(F)(F)F)cc2)n1` [GW497681] the figure was 2300 nM; with `CCn1c(-c2cccnc2O)nc2cnccc21` [SB-736715], more than 10000 nM.
